Rows were chosen to be rich in hits. Some 14% of all compounds tested hit in one or more screens of this group.
Lassa entry inh: blocks Lassa virus binding to or entry into cells; Potency, µM (top dose mostly 37.9 µM), without a hit: at the highest dose activity change, negative = inhibition, usual class: inhibitors; 1.2% of 300,000 active; AID 540256; Lassa virus pseudotype entry inhibition, cell reporter; calls by dose curve; tested in HEK293 cells; also: potency is read from the fitted curve at half-maximal effect; nearly all actives have a fitted effect of over 50% in size
HCMV inh: human cytomegalovirus inhibition. HFF cells, HCMV-luciferase reporter, 72 h; stronger effect = lower value. activity change, negative = inhibition, % at 57.5 µM. 4.5% of 410,000 active. AID 1259415; in the data active = activity change below about -60%; inconclusive = no clear call, values can overlap the other calls; inactive = above about -39%
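Screen run at 2 compound doses on HFFs infected with reporter HCMV, MOI 1 PFU/cell. Luciferase activity from cell lysates at 72 h post infection gave inhibition relative to buffer-only and Salinomycin wells.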
Marburg entry inh: inhibitors of Marburg virus binding or cell entry | Marburg virus pseudotyped entry inhibition, cell reporter | Potency, µM (top dose mostly 37.8 µM), for the others: at the highest dose activity change, negative = inhibition, usual class: inhibitors | 1.8% of 300,000 active | AID 540276; calls by dose curve; tested in HEK293 cells; also: potency is read from the fitted curve at half-maximal effect
Pf growth 48h: P. falciparum growth inhibition at 48 hours (one generation). P. falciparum luciferase growth in erythrocytes, 48 h. Potency, µM (series often up to 28.7 µM), inactives show top-dose activity change, negative = inhibition, usual class: inhibitors. 5.9% of 310,000 active. AID 504832; also: potency is read from the fitted curve at half-maximal effect
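Erythrocytes infected with P. falciparum carrying an integrated firefly luciferase reporter (2% hematocrit, 0.1% parasitemia final) were exposed to compounds in RPMI 1640 with 0.5% Albumax at 37 C, 5% CO2. Growth inhibition was scored as reduced luminescence.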
Pf growth 96h: inhibits malaria parasite growth, 96 h; P. falciparum luciferase reporter growth, 96 h; 6.9% of 320,000 active; AID 504834; Potency, µM (top dose mostly 28.7 µM), for the others: at the top dose activity change, negative = inhibition, hits mostly inhibitors; also: potency is read from the fitted curve at half-maximal effect
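Infected RBCs, 2% Hct / 0.05% parasitemia final; luciferase-reporter P. falciparum; cpd 96 h, 37 C, 5% CO2; luciferase detection reagent; luminescence.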
HCV inh: inhibitors of hepatitis C virus infection; 3.4% of 340,000 active; Huh7.5.1 HCVcc-Cre infection, luciferase reporter, 44 h; Potency, µM (series often up to 41.8 µM), for the others: at the top dose activity change, negative = inhibition, most hits filed as inhibitors; AID 651820; also: potency is read from the fitted curve at half-maximal effect
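Infectious HCV cell culture screen: compound-treated cells (1,000/well, pre-plated 4 h) are infected with HCVcc-Cre at roughly 0.5 moi and grown 44 h. Infection is quantified by luciferase signal after 15 min substrate incubation at room temperature.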
The depositor's hits bear a star; ? = inconclusive; nt = no result shown; [ ] = another dose, or the depositor's remark. Unless noted, calls follow the shape of the dose curve; as a rule, active = well fitted inhibition curve with a large enough effect; inconclusive = small, poorly fitted or top-dose-only effect, or another doubt; inactive = no such curve, though single readings can be large or run the other way. % is scaled to controls: 0 for no effect and ±100 for the full control effect.

SMILES	Lassa entry inh	HCMV inh	Marburg entry inh	Pf growth 48h	Pf growth 96h	HCV inh
CSc1nc(NCC(C)C)c2c3c(sc2n1)CN(C)CC3	?	4	10%	?	3.3µM*	?
Cc1ccc(-c2nc3c(c(=O)c4ccccc4n3C)c(=O)n2-c2ccc(F)cc2)cc1	20%[46.1 µM]	-19	18%[46.1 µM]	8.3µM*	-25%	7%
CC(=O)c1ccc(Nc2nc(C(N)Cc3ccc(C(F)(F)F)cc3)cs2)cc1 (stereo not drawn)	nt	-61*	nt	nt	nt	nt
CC(C)(C)c1ccc(C(=O)C2CCCN(C(=O)C3CCOCC3)C2)cc1 (stereo not drawn)	-23%	-39	?	5.9µM*	-12%	6%
CN(CC(=O)Nc1ccc(F)cc1)C(=O)c1ccncc1	14%[46.1 µM]	-72*	-1%[46.1 µM]	-6%	?	9%
CC(CNC(=O)CCn1c(=O)c2cccn2c2ccc(F)cc21)c1ccccc1 (stereo not drawn)	0%[46.1 µM]	?	nt	?	13µM*	?
COc1ccc(/C=C2\SC(=S)N(CCCC(=O)N3CCOCC3)C2=O)cc1	-23%	?	?	nt	nt	-1%
CN(c1ccccc1)S(=O)(=O)c1ccc(C(=O)Nc2nnc(C3CC3)o2)cc1	nt	-29	nt	12µM*	5.2µM*	11%
CCOc1ccc(NC(=O)CSC2=NN3CCCC(=O)N=C3S2)cc1	nt	-9	nt	?	-2%	-20%
CCN(CC(=O)Nc1ccc(OC)cc1)CC(=O)Nc1ccc(Cl)cc1F	-21%	55	-1%	-11%	7%	-1%
COc1ccc(NC(=O)Nc2cccc(C(F)(F)F)c2)cn1	?	-63*	-26%[46.1 µM]	13µM*	?	?
CCc1sc(C(=O)NCCCN2CCCC2=O)cc1Br	20%	-3	16%	nt	nt	7%
COc1ccc(CNC(C)C2COc3ccccc3O2)c(OC)c1 (stereo not drawn)	2%	-8	11µM*	5%	71%	-6%
CC(C)(C)c1cc(C(=O)Nc2ccc(F)cc2)n(Cc2ccc(F)cc2)n1	nt	-92*	nt	10µM*	12µM*	11µM*
O=C(Oc1ccc(N(C(=O)c2ccncc2)S(=O)(=O)c2ccc(Cl)cc2)cc1)c1ccncc1	nt	-5	nt	10%	2.6µM*	-21%
O=C(N/C(=C\c1cccnc1)C(=O)N1CCOCC1)c1cccc(Br)c1	3%	14	17%	-16%	?	17%
O=C(O)Cn1c2ccccc2c2ccccc21	0%	-11	0%	1%	35%	4µM*
CCCCCCCCNCCS(=O)(=O)NCc1ccc(OC)cc1	nt	-40	nt	nt	nt	?
COc1ccc(C2C(CN3CCOCC3)C(=O)N2c2ccccc2)cc1 (stereo not drawn)	?	-36	?	4%	-5%	13%
COc1ccc(C(CC(=O)Nc2ccccc2OC)n2cccc2)cc1 (stereo not drawn)	-24%	-23	?	-10%	?	-10%
CCOc1cc(/C=C(/C#N)C(=O)Nc2ccc(O)cc2)cc(Br)c1O	?	-61*	?	-19%	1%	-24%
O=C(NCc1ccc(Cl)cc1)c1ccc2c(c1)N(Cc1ccccc1F)C(=O)c1ccccc1S2=O (stereo not drawn)	2%[46.1 µM]	-15	?	nt	nt	nt
COc1ccc(NC(=O)Nc2cccc3c2O[C@H](CN(C)S(=O)(=O)c2cn(C)cn2)[C@@H](C)CN([C@H](C)CO)C3=O)cc1	nt	69	nt	nt	nt	2%
COc1ccc(CNn2c(-c3cccc(C)c3)nc3ccccc3c2=O)cc1OC	?	?	?	nt	12µM*	?
CN(Cc1ccccc1)S(=O)(=O)c1ccc(S(=O)(=O)N(Cc2ccc(F)cc2)C2CCCC2)cc1	?	-19	-26%	?	nt	-9%
SMILES	Lassa entry inh	HCMV inh	Marburg entry inh	Pf growth 48h	Pf growth 96h	HCV inh
COc1ccc(OCC(=O)Nc2nc(-c3ccc(Br)cc3)ns2)cc1	1%[46.1 µM]	2	1%[46.1 µM]	nt	nt	nt
Cc1cc(NS(=O)(=O)c2ccc(NC(=O)c3cc(-c4cccnc4)nc4ccc(Cl)cc34)cc2)no1	-10%	-2	4%	1%	26%	52%
COc1ccc(NC(=O)c2ccc(-c3nn(C)c(=O)c4ccccc34)cc2)cc1	?	4	?	-20%	429%	0%
O=C(CCCN1C(=O)/C(=C/c2ccccc2OC(F)F)SC1=S)Nc1cccnc1	?	-65*	?	nt	nt	11µM*
Cc1cc(C)nc(SCCC(=O)Nc2ccc(F)cc2)n1	7%	?	?	?	4%	32%
O=C(CCc1ccccc1)Nc1ccc(NC(=O)c2ccco2)cc1	?	-24	23%	11%	-19%	13%
CCOc1ccc(NC(=S)N(CCc2c(C)[nH]c3ccc(C)cc23)Cc2cccnc2)cc1	-20%	?	-32%	?	3.7µM*	-8%[8.37 µM]
COc1cccc(N2CCN(C(=O)c3ccc4c(=O)n(CCc5ccccc5)c(=O)[nH]c4c3)CC2)c1	12%[46.1 µM]	-20	1%[46.1 µM]	nt	nt	nt
Cc1ccccc1OCC(O)CN1CCN(CCN2C(=O)c3cccc4cccc(c34)C2=O)CC1 (stereo not drawn)	?	?	?	0%	?	?
CCCCN(C)CCNC(=O)c1cc2c(-c3cccc(OC)c3)nn(C)c2s1	?	-15	?	1.5µM*	-19%	?
CC(=O)Cc1cc(O)c2ccccc2c1OC(=O)c1ccccc1	-26%[46.1 µM]	-73*	-19%[46.1 µM]	13µM*	10%	-7%
CCOC(=O)C1(COCc2ccccc2)CCCCC1=O (stereo not drawn)	nt	-12	nt	nt	nt	nt
CCn1cnc2cc(NCc3nc4ccccc4n3Cc3ccccc3)ccc21	10µM*	-34	?	9%	152%	-1%
COc1ccc(-c2cc(C(=O)N3CCCCCC3)c3cc(C)ccc3n2)cc1	nt	13	nt	?	13µM*	?
FC(F)(F)c1cccc(-c2n[nH]c3ccnc(-c4ccsc4)c23)c1	nt	-60*	nt	nt	nt	nt
COc1ccccc1Cn1nnc2c(=O)[nH]c(C3CCN(C(=O)c4ccc(F)cc4)CC3)nc21	-15%	-33	-8%	12µM*	-21%	5%
CCc1ccc(C(=O)N2CCN(c3ccc(NC(=O)c4ccco4)cc3)CC2)cc1	?	13	18%	32%	25%	nt
O=C(NCCCc1ccccn1)C1CCC(=O)N(Cc2cccc(F)c2)C1 (stereo not drawn)	nt	-30	nt	3%	3%	3%
Cc1oc2ncn(C)c(=O)c2c1C(=O)N1CCN(c2ccc(Cl)cc2)CC1	11%[46.1 µM]	-5	nt	nt	nt	nt
